This is an account of results in ChEMBL document CHEMBL4513216, “Probing the Open Global Health Chemical Diversity Library for Multistage-Active Starting Points for Next-Generation Antimalarials” (ACS Infect Dis, 2020).

Screen size: about 68,000 compounds; about 2,700 (4%) showed an effect of 50% or more. For the sample, strong results were picked, then their nearest neighbours and some compounds at random.

The test system of the experiment is Plasmodium berghei. The experiment can be described thus: Screen against P. berghei liver stage (PbLuc), transformed with Luciferase, at 2uM. In kind it is functional, HepG2. Conditions: tested at 2 uM.
For `Nc1nccnc1C1CN(C(=O)c2cnc(C3CC3)nc2)CCO1` (stereo not given), the INHIBITION amounted to 39.9%.

Consider `Cc1ccc(CNc2cnn(CC(F)F)c2)cc1C`, for which the INHIBITION was determined as 55.43%.

Regarding `CCc1ccc(OCCn2cccn2)cc1`, the INHIBITION was -3.72%.

With `CCc1nnc(Nc2cccc(C3CCN(CC4CC4)CC3)n2)s1`, the INHIBITION worked out at 20.71%.

Regarding `O=C(NCc1ccco1)[C@H]1C[C@@H]2CCN(c3nncs3)C[C@H]2O1`, the INHIBITION is -2.66%.

With `CCCc1n[nH]c(C2CN(C(=O)CCCn3ccnc3C)CCO2)n1` (stereo not given), the INHIBITION stood at -15.07%.

`Cc1ccc(CN2CCOCC2)cc1NCc1ccsc1`: the INHIBITION turned out to be 52.85%.

`Cc1ccc(C2CSCCN2CCS(C)(=O)=O)cc1` (stereo not given): the INHIBITION is 38.67%.

Consider `Cc1ncsc1C(=O)NC1CCN(Cc2cccc3c2OCCO3)CC1`, for which the INHIBITION was 21.83%.

`O=C1Nc2ccccc2CC12CCCN2Cc1ccc(F)cc1` (stereo not given): the INHIBITION worked out at -0.14%.

As to `CCC1CN(Cc2nc(C(C)C)no2)CCC(=O)N1Cc1ccccc1` (stereo not given), the INHIBITION worked out at 8.14%.

On to `NCC1CCCCN1C(=O)Cc1cccc(Cl)c1` (stereo not given), for which the INHIBITION is reported as -22.89%.

`CCc1cc(CN2CCCCC2c2ccc(F)cc2)on1` (stereo not given): the INHIBITION was -19.3%.

Turning to `Cc1nc(N)cc(N2CCCC(COc3cccc(F)c3)C2)n1` (stereo not given), the INHIBITION was 59.8%.

Consider `Cc1ccc(C)c(OC(C)C(=O)Nc2cccnc2)c1` (stereo not given), for which the INHIBITION is given as 1.42%.

As to `O=C(NCC1CCOC1)c1csc(-c2ccc(Cl)cc2)n1` (stereo not given), the INHIBITION was found to be 5.09%.

For `COc1ccc(CNc2c(C)nn(C(C)C)c2C)cc1OC`, the INHIBITION was determined as -4.19%.

For `COc1cc(N2CCOC(c3ccc(F)cc3)C2)ncn1` (stereo not given), the INHIBITION is 19.27%.

For the molecule `CN(C)C(=O)COc1ccccc1CN1CCCC2(C1)CN(C)C(=O)O2` (stereo not given), the INHIBITION is given as -38.26%.

As for `COc1ccc(S(=O)(=O)NC(=O)COC2CCCC2)cc1`, the INHIBITION is -43.47%.

`COCc1nnc(C(=O)N(C)Cc2ccc(OC)cc2)o1`: the INHIBITION came to 14.55%.

Take `COc1ccc(C(=O)C2CCCN(c3cc(OC)ncn3)C2)c(C)c1` (stereo not given): the INHIBITION came out at 60%.

Consider `COc1cccc(CNCc2c(C)nn(C)c2N(C)C)c1`, for which the INHIBITION is -32.89%.

For the molecule `NC(=O)c1ccc(N2CCN(Cc3c(Cl)cncc3Cl)CC2)nc1`, the INHIBITION is -20.93%.

Take `CC1CCN(CCNC(=O)c2scnc2Cl)CC1`: the INHIBITION was 47.87%.

Consider `CCSc1ccccc1C(=O)N1CCC(S(=O)(=O)c2nncn2C)CC1`, for which the INHIBITION is reported as 59.08%.

With `O=C(Cn1cccn1)N1CCc2[nH]nc(-c3ccc4c(c3)OCO4)c2C1`, the INHIBITION is 37.41%.

With `COCC1Cn2nnc(-c3cnn(C)c3)c2CN1Cc1ccc(C)o1` (stereo not given), the INHIBITION is given as 56.76%.

`CCOc1ncnc2c1CCN(C(=O)CN(C)C)CC2`: the INHIBITION is on record as 19.49%.

With `Cc1nn(C)c2nc(N3CCCCC3c3ccc(F)cc3)sc12` (stereo not given), the INHIBITION is listed as 8.3%.
